In PubChem BioAssay AID1159580 (chemical genetic matrix, 2015):
About 2,000 (36%) of roughly 5,500 compounds were called active. Not shown: some 18% with an inconclusive outcome. No stated cut-off is given here; in the data, active means normalized growth mostly below about 0.91 (no sharp cut-off); inconclusive means no clear call, values can overlap the other calls; inactive means mostly above about 0.92. Some of the results follow.

Experiment: chemical genetic growth profiling, strain panel (AID 1159580);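 further: tested at 20 µM; growth read once vehicle control cultures reached saturation at 30 °C; 1 = growth at the plate median or of vehicle wells; lower values mean less growth of the strain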
Settings: growth OD

Measured: normalized growth

O=C(O)CSCCOc1ccccc1
inactive: S. cerevisiae deletion strains, locus YAL013W, strain DEP1, active compounds read low 1.01 | S. cerevisiae deletion strains, locus YBR229C, strain ROT2, active compounds read low 1.01 | S. cerevisiae deletion strains, locus YCL061C, strain MRC1, active compounds read low 1 | S. cerevisiae deletion strains, locus YDL101C, strain DUN1, active compounds read low 0.997 | S. cerevisiae deletion strains, locus YDL134C, strain PPH21, active compounds read low 1.03 | S. cerevisiae deletion strains, locus YDR150W, strain NUM1, active compounds read low 0.932 | S. cerevisiae deletion strains, locus YEL061C, strain CIN8, active compounds read low 1.01 | S. cerevisiae deletion strains, locus YGR078C, strain PAC10, active compounds read low 1 | S. cerevisiae deletion strains, locus YHR030C, strain SLT2, active compounds read low 1.07 | S. cerevisiae deletion strains, locus YHR087W, strain rtc3, active compounds read low 0.998 | S. cerevisiae deletion strains, locus YJR043C, strain POL32, active compounds read low 1.01 | S. cerevisiae deletion strains, locus YJR075W, strain HOC1, active compounds read low 1.02 | S. cerevisiae deletion strains, locus YKL190W, strain CNB1, active compounds read low 1.01 | S. cerevisiae deletion strains, locus YLR039C, strain RIC1, active compounds read low 1.04 | S. cerevisiae deletion strains, locus YLR058C, strain SHM2 (second series), active compounds read low 1.01 | S. cerevisiae deletion strains, locus YLR085C, strain ARP6, active compounds read low 0.997 | S. cerevisiae deletion strains, locus YLR262C, strain YPT6, active compounds read low 1.05 | S. cerevisiae deletion strains, locus YML094W, strain GIM5, active compounds read low 1.01 | S. cerevisiae deletion strains, locus YMR219W, strain ESC1, active compounds read low 1 | S. cerevisiae deletion strains, locus YMR263W, strain SAP30, active compounds read low 1.01 | S. cerevisiae deletion strains, locus YMR307W, strain GAS1, active compounds read low 1.05 | S. cerevisiae deletion strains, locus YNL153C, strain GIM3, active compounds read low 1 | S. cerevisiae deletion strains, locus YNL298W, strain CLA4 (second series), active compounds read low 1.02 | S. cerevisiae deletion strains, locus YNL322C, strain KRE1, active compounds read low 0.997 | S. cerevisiae deletion strains, locus YNR030W, strain Alg12, active compounds read low 1.02 | S. cerevisiae deletion strains, locus YPL055C, strain LGE1, active compounds read low 1.09 | S. cerevisiae deletion strains, locus YPL241C, strain CIN2, active compounds read low 0.994 | S. cerevisiae deletion strains, locus YPR135W, strain CTF4, active compounds read low 1.17 | S. cerevisiae strains, strain wild type, active compounds read low 1.02
